The whole screen tested about 290,000 compounds, of which about 11,000 (3.8%) were called active.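 Rule for the calls: active = mean replicate inhibition above about 79%, with every replicate also reaching it (limit read from the data); inconclusive = only one of the two criteria met; inactive = mean below limit and not every replicate reaching it.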 What follows is part of a selection rich in actives, with near analogues and random picks from the rest.

The test deals with FAD-linked sulfhydryl oxidase ALR (Homo sapiens) (UniProt P55789). Briefly: inhibitors of human ALR sulfhydryl oxidase, primary screen, biochemical, H2O2 detection, HRP-luminol luminescence, single point (AID 485317). Conditions: purified ALR, DTT oxidation, stronger effect = higher value, concentration not given here.
FAD-linked sulfhydryl oxidase ALR (Homo sapiens), sequence (P55789 whole entry, looked up): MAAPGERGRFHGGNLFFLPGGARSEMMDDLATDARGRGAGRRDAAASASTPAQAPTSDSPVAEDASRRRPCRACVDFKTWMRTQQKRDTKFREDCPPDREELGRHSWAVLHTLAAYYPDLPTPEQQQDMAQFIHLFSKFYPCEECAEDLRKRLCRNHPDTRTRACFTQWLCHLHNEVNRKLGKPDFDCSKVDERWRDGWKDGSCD
With `COc1ccc(OCC(=O)NNC(=O)C2CCC2)cc1`, the inhibition is -2.8% (inactive).

On to `Cc1cc(C(=O)OC(C)C(=O)NC2CCCCC2C)c(C)o1` (stereo unspecified), for which the inhibition was 2.82% (inactive). For `O=C(NCC1CCCO1)c1cc(-c2ccccc2)nc2ccccc12` (stereo unspecified), the inhibition is -3.93% (inactive). As to `O=C(COC(=O)c1ncc(Cl)c(Cl)c1Cl)NCc1ccccc1`, the inhibition was -2.75% (inactive). As to `O=C1CN(C(=O)COc2c(Cl)cccc2Cl)c2ccccc2N1`, the inhibition is -8.36% (inactive). In the case of `O=C(CSCc1ccc([N+](=O)[O-])cc1)Nc1cccc(C(=O)Nc2ccccc2C(=O)O)c1`, the inhibition was 99% (active). The same measure for `Cc1ccc(F)cc1S(=O)(=O)Nc1cccc(C(=O)N2CCCC(C(N)=O)C2)c1` (stereo unspecified): -5.56% (inactive); for `CCc1ccc(S(=O)(=O)NCC(O)COc2ccc(OC)cc2)cc1` (stereo unspecified): -11.7% (inactive). For `O=C(O)Cc1ccc(NCc2ccccc2Cl)cc1`, the inhibition was 97.2% (active). With `COC(=O)c1c(NC(=O)CCCC(=O)O)sc2c1CCCCC2`, the inhibition was -5.42% (inactive). The same measure for `COc1ccc(N2CCN(CCNC(=O)CCN3C(=O)COc4ccccc43)CC2)cc1`: 80.3% (active).

As for `COC(=O)C1=C(C)N(Cc2ccccc2)C(=NCCCOC(C)C)N[C@H]1c1ccccc1`, the inhibition is -6.98% (inactive).

For `COc1ccc(/C=C2/SC(=O)N(CCCCCC(=O)Nc3ccccc3C(=O)O)C2=S)cc1`, the inhibition was 98.9% (active).

On to `O=C(CSc1nnc(-c2ccncc2)o1)Nc1cccc(Cl)c1`, for which the inhibition was 6.76% (inactive). On to `CCCc1ccc(C(=O)COC(=O)CN2C(=O)NC3(CCCCC3C)C2=O)cc1` (stereo unspecified), for which the inhibition was -2.13% (inactive). With `O=C(Nc1cccc(-c2nc3ccccc3[nH]2)c1)c1ccc(C(=O)Nc2cccc(-c3nc4ccccc4[nH]3)c2)cc1` the figure was -5.21% (inactive); with `COc1ccccc1OCc1nc2ccccc2s1`, 2.66% (inactive); with `CCC(C)N(C(=O)COC(=O)c1nc(Cl)ccc1Cl)C1CCS(=O)(=O)C1` (stereo unspecified), 0.398% (inactive). Consider `Cc1ccsc1C(=O)NNC(=O)COc1ccc(Br)cc1`, for which the inhibition is -3.21% (inactive). Regarding `COC(=O)c1ccc2c(=O)n(CCN3CCOCC3)c(SCC(=O)Nc3cccc(OC)c3)nc2c1`, the inhibition is 99.1% (active).

With `CC(C)CC1NC(=O)c2cc(Cl)ccc2-n2c1nc1ccccc1c2=O` (stereo unspecified), the inhibition is -5.03% (inactive). With `O=C1CCc2cc(S(=O)(=O)Nc3ccc(C(F)(F)F)cc3)cc3c2N1CC3` the figure was -0.668% (inactive); with `CC(Sc1nncn1C)C(=O)NCCC1=CCCCC1` (stereo unspecified), -2.34% (inactive); with `Cc1ccc(S(=O)(=O)Nc2nc(CN3CCOCC3)nc3sc(C)c(C)c23)cc1`, -1.38% (inactive). With `COc1ccc(Nc2ncnc3sc(C)cc23)cc1`, the inhibition is 7.07% (inactive). Regarding `Cn1nnnc1SCC(=O)Nc1cccc(S(=O)(=O)N2CCCCC2)c1`, the inhibition is -1.39% (inactive).

Values taken from PubChem BioAssay AID485317 (Broad Institute, 2010).
